From PubChem BioAssay AID1159580 (chemical genetic matrix, 2015)
In all, about 5,500 compounds went through this assay and about 2,000 (36%) were called active. Inconclusive results (about 18%) are left out. Cut-off read from the data, not from the text of the source: active = normalized growth mostly below about 0.91 (no sharp cut-off); inconclusive = no clear call, values can overlap the other calls; inactive = mostly above about 0.92. Some of the results follow.

Assay: chemical genetic growth profiling, strain panel (AID 1159580);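 note: tested at 20 µM; growth read once vehicle control cultures reached saturation at 30 °C; 1 = growth at the plate median or of vehicle wells; lower values mean less growth of the strain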
Conditions: S. cerevisiae deletion strains, growth OD

Measured: normalized growth

Cc1ccc2nc(-c3ccc4c(c3)OCCO4)cn2c1
inactive: locus YAR019C, strain CDC15, active compounds read low 0.981 | locus YBL105C, strain PKC1, active compounds read low 0.98 | locus YBR135W, strain CKS1, active compounds read low 0.984 | locus YBR136W, strain MEC1, active compounds read low 0.983 | locus YBR160W, strain CDC28, active compounds read low 0.978 | locus YDL017W, strain CDC7, active compounds read low 0.985 | locus YDL028C, strain MPS1, active compounds read low 0.984 | locus YDL101C, strain DUN1, active compounds read low 0.988 | locus YDL108W, strain KIN28, active compounds read low 0.982 | locus YDL132W, strain cdc53, active compounds read low 0.982 | locus YDL214C, strain PRR2, active compounds read low 0.958 | locus YDR052C, strain DBF4, active compounds read low 0.988 | locus YDR054C, strain cdc34, active compounds read low 0.97 | locus YDR226W, strain ADK1, active compounds read low 0.99 | locus YDR477W, strain SNF1, active compounds read low 0.967 | locus YER123W, strain YCK3, active compounds read low 0.941 | locus YER133W, strain GLC7, active compounds read low 0.966 | locus YFL009W, strain cdc4, active compounds read low 0.981 | locus YFL029C, strain CAK1, active compounds read low 0.974 | locus YFR003C, strain YPI1, active compounds read low 0.983 | locus YFR019W, strain FAB1, active compounds read low 0.963 | locus YFR028C, strain CDC14, active compounds read low 0.976 | locus YGR040W, strain KSS1, active compounds read low 0.953 | locus YGR052W, strain FMP48, active compounds read low 1.04 | locus YGR092W, strain DBF2, active compounds read low 0.929 | locus YHR030C, strain SLT2, active compounds read low 0.986 | locus YHR079C, strain IRE1, active compounds read low 0.966 | locus YHR082C, strain KSP1, active compounds read low 1.01 | locus YHR205W, strain SCH9, active compounds read low 0.956 | locus YIL147C, strain SLN1, active compounds read low 0.983 | locus YJL095W, strain BCK1, active compounds read low 0.984 | locus YJL128C, strain PBS2, active compounds read low 0.969 | locus YJL157C, strain FAR1, active compounds read low 0.944 | locus YJR016C, strain ILV3, active compounds read low 0.983 | locus YJR066W, strain TOR1 (second series), active compounds read low 0.911 | locus YJR066W, strain TOR1, active compounds read low 1 | locus YKL048C, strain ELM1, active compounds read low 0.959 | locus YKL067W, strain YNK1, active compounds read low 0.967 | locus YKL101W, strain HSL1, active compounds read low 0.951 | locus YKL193C, strain SDS22, active compounds read low 0.983 | locus YKL203C, strain TOR2, active compounds read low 1.01 | locus YLR113W, strain HOG1, active compounds read low 0.899 | locus YLR133W, strain CKI1, active compounds read low 0.956 | locus YLR403W, strain SFP1, active compounds read low 0.947 | locus YML070W, strain DAK1, active compounds read low 0.938 | locus YMR001C, strain CDC5, active compounds read low 0.987 | locus YMR205C, strain PFK2 (second series), active compounds read low 0.97 | locus YMR277W, strain FCP1, active compounds read low 0.982 | locus YNL006W, strain LST8, active compounds read low 0.989 | locus YNL020C, strain ARK1, active compounds read low 0.961 | locus YNL161W, strain CBK1, active compounds read low 0.974 | locus YNL183C, strain NPR1, active compounds read low 0.996 | locus YNL207W, strain RIO2, active compounds read low 0.978 | locus YNL222W, strain SSU72, active compounds read low 0.979 | locus YNL307C, strain MCK1 (second series), active compounds read low 0.94 | locus YOL078W, strain AVO1, active compounds read low 0.98 | locus YOL136C, strain PFK27, active compounds read low 0.929 | locus YOR061W, strain CKA2, active compounds read low 0.966 | locus YOR119C, strain RIO1, active compounds read low 0.997 | locus YOR231W, strain MKK1, active compounds read low 0.932 | locus YOR329C, strain SCD5, active compounds read low 0.985 | locus YPL031C, strain PHO85, active compounds read low 0.958 | locus YPL153C, strain RAD53, active compounds read low 0.947 | locus YPL204W, strain HRR25, active compounds read low 0.935 | locus YPL209C, strain IPL1, active compounds read low 0.978 | locus YPL256C, strain CLN2, active compounds read low 0.923 | locus YPR025C, strain CCL1, active compounds read low 0.981 | locus YPR106W, strain ISR1, active compounds read low 0.973 | locus YPR111W, strain DBF20, active compounds read low 0.965 | strain NNK1, active compounds read low 0.975 | strain TSCII, active compounds read low 0.986
